This note sets out measurements from PubChem BioAssay (NCI).

The structures appear in SMILES notation. Compounds without any hit were thinned out: in the full panel of roughly 83,000, 20% have a hit.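 Step 1: grow cells in 96-well plates. Step 2: add test compound at a single concentration. Step 3: incubate 48 h. Step 4: record percent growth.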 Values without a mark were called inactive. Active and inactive are the calls of the source. Rule for the calls: active = growth percent below 10; inactive = the rest.

One assay has as its system HL-60(TB) leukemia. The assay is described as follows: NCI-60 one-dose screen, 48 h (100 = growth as untreated, 0 = no growth, -100 = all killed). Conditions: 10 µM unless noted.
Another assay concerns MDA-MB-468 breast. Described as above. Conditions: 10 µM unless noted.

`O=C(Nc1nc2ccc([N+](=O)[O-])cc2s1)Nc1ccccc1F`: the growth in the assay on HL-60(TB) leukemia was -8.08% (active).

Take `O=C(CNc1nc(-c2ccccc2)cs1)Nc1ccccc1`: the growth with HL-60(TB) leukemia is -30.5% (active).

As for `Cc1cccc(-c2ccccc2Oc2ccc3nnc(Cl)n3n2)c1`, the growth in the assay with HL-60(TB) leukemia is 108%.

As for `O=C(Nc1cccc(C(F)(F)F)c1)c1cncc(C#Cc2cnc3cccnn23)c1`, the growth with HL-60(TB) leukemia was 29.9%.

As to `Nc1cc2ccccc2c(=O)n1NC(=O)c1ccccc1`, the growth in the assay with HL-60(TB) leukemia is 101%.

As to `Cc1ccc(C(=O)Nc2cc(-n3ccnc3)cc(C(F)(F)F)c2)cc1-n1cc(-c2cnc3cccnn23)nn1`, the growth in the assay on HL-60(TB) leukemia is 50.5%.

As for `COc1ccc(-c2nc3cc(C)ccc3n2CC(=O)N=Nc2c(O)[nH]c3ccc(Br)cc23)cc1`, the growth in the assay with HL-60(TB) leukemia is 39.4%.

Regarding `CCOc1ccc(C(=O)NC(=S)Nc2ccc(S(N)(=O)=O)cc2)cc1`, the growth in the assay on HL-60(TB) leukemia was 103% [100 µM].

Take `O/N=C(\CSc1nnc(-c2c[nH]c3ccccc23)n1-c1ccccc1)c1ccc(Cl)cc1`: the growth in the assay on HL-60(TB) leukemia is -25.9% (active).

Take `CNC(=O)c1cccc(NC(=O)c2ccc3c(c2)nnn3/C(C#N)=C/c2ccccn2)c1`: the growth in the assay on HL-60(TB) leukemia was -14.7% (active).

Take `COc1ccc(S(=O)(=O)Nc2ccc(-c3ccc4c(c3)NC(=O)/C4=C\c3ccc[nH]3)cc2)cc1OC`: the growth in the assay on HL-60(TB) leukemia is 76.8%.

Consider `COc1cc(/C=C2\C(=N)N=C(SCc3nc4ccccc4[nH]3)NC2=O)ccc1O`, for which the growth in the assay on HL-60(TB) leukemia was 83.7%.

`COc1cc2oc(-c3cccc(C(=O)Nc4ccc(Cl)cc4)c3)cc(=O)c2c(OCCN)c1OC`: the growth in the assay on HL-60(TB) leukemia is -56.5% (active).

On to `O=C(CSc1nnc(-c2ccc3nc(-c4ccc(Cl)cc4)[nH]c3c2)o1)Nc1ccc(Cl)cc1`, for which the growth in the assay on HL-60(TB) leukemia was -20.9% (active).

Regarding `O=C(c1ccccc1)c1ccc2nc(-c3ccc(F)cc3)[nH]c2c1`, the growth in the assay on HL-60(TB) leukemia is 36.1%.

Consider `O=c1[nH]c(=O)c2c(-c3cc4ccccc4oc3=O)ccnc2[nH]1`, for which the growth in the assay on HL-60(TB) leukemia is 106%.

Turning to `CN1CCO/C1=C(/NC(=O)c1ccc(Cl)cc1)[P+](c1ccccc1)(c1ccccc1)c1ccccc1`, in the assay with HL-60(TB) leukemia, the growth is 54.7%.

Take `O=C(c1ccc(Cl)cc1)C1[C@H](c2ccccc2Br)[C@@H](c2ccccc2)NC12C(=O)Nc1ccccc12` (some centres not stated): the growth with HL-60(TB) leukemia is -2.22% (active).

Regarding `CN1CCc2c(sc3ncnc(N/N=C/c4cn(-c5ccccc5)nc4-c4ccc(Br)cc4)c23)C1`, the growth in the assay with HL-60(TB) leukemia was -4.94% (active).

Consider `CN(C)c1nc(NCCNS(=O)(=O)c2ccc(C(=O)/C=C/c3ccc(F)cc3)cc2)nc(Nc2ccc(F)cc2)n1`, for which the growth with HL-60(TB) leukemia was -38.7% (active).

Take `O=c1[nH]c2ccccc2cc1CSc1ccc(Nc2nccc(-c3ccc4c(c3)OCO4)n2)cc1`: in the assay with HL-60(TB) leukemia, the growth was 97.4%.

As for `Nc1nnc(-c2c[nH]c3ccc(F)cc23)c(-c2c[nH]c3ncccc23)n1`, in the assay with HL-60(TB) leukemia, the growth is 63.3%.

Take `COc1ccc(N=Nc2c(N)nn3c(N)c(C#N)c(-c4ccccc4)nc23)cc1`: the growth with HL-60(TB) leukemia is 80.8%.

As to `COc1ccc2[nH]c(=O)c(CSc3ccccc3Nc3nccc(-c4ccc5c(c4)OCO5)n3)cc2c1`, the growth with HL-60(TB) leukemia is 74%.

Consider `Cc1ccc(-c2nc(Nc3ccccc3S(N)(=O)=O)c3ccccc3n2)cc1`, for which the growth with HL-60(TB) leukemia is 81.1%.

Take `COc1ccc(-c2ccc(SCC(=O)Nc3ccc(C#N)cc3)nn2)cc1`: the growth in the assay with HL-60(TB) leukemia was 95.8%.

With `C=C1CC[C@@H]2[C@]3(C)COC(c4cn[nH]c4-c4ccc(Br)cc4)O[C@@H]3CC[C@@]2(C)[C@@H]1C/C=C1/C(=O)OCC1O` (some centres not stated), the growth in the assay on HL-60(TB) leukemia is -8.14% (active).

With `Cn1cc(/C=N/Nc2ccnc3cc(Cl)ccc23)c2ccccc21`, in the assay with HL-60(TB) leukemia, the growth is -60.3% (active).

For the compound `CSc1ccccc1NC(=O)c1ccc2nn(/C(C#N)=C/c3ccccn3)nc2c1`, the growth in the assay on HL-60(TB) leukemia was -12.8% (active).

For the compound `O=c1ccc(Cn2c(C(F)(F)F)cc3c(Cl)ncnc32)c[nH]1`, the growth in the assay with HL-60(TB) leukemia was -20.6% (active).

As for `O=[N+]([O-])c1cc([N+](=O)[O-])c(Nn2c3ccccc3c3ccccc32)c([N+](=O)[O-])c1`, the growth with MDA-MB-468 breast is -8.42% (active).

On to `O=C(N/N=C/c1ccc([N+](=O)[O-])o1)c1cc([N+](=O)[O-])cc([N+](=O)[O-])c1O`, for which, in the assay with MDA-MB-468 breast, the growth was 92.1%.
